High-throughput results (PubChem)
KKLEB cytotox = CF airway cell cytotoxicity counter-screen | KKLEB CF airway cells viability, ATPlite luminescence, overnight; stronger effect = lower value; cells stimulated with P. aeruginosa culture filtrate | activity change (cytotoxicity), % at 5 µM | actives 0.36% (n = 360,000) | AID 602141;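 active means corrected activity change at or below -50% at 5 µM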
CF NFkB block = inhibitors of cystic fibrosis induced NF-kB | KKLEB NF-kB-GFP reporter, PAF-induced, GFP fluorescence overnight | inhibition, % at 5 µM | actives 0.86% (n = 360,000) | AID 588850;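 active means at least 50% inhibition at 5 µM, scaled per plate between neutral and stimulator controls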;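 further: PAF is a Pseudomonas aeruginosa culture filtrate used as stimulus; plate controls were PAF-stimulated DMSO wells for no effect and unstimulated DMSO wells for full effect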
ABHD5-PLIN5 inh = blocks binding of human ABHD5 to perilipin-5. Q00G26+Q8WTS1. Split G. princeps luciferase complementation, luminescence, 4 h. inhibition, % at 4 µM. actives 0.78% (n = 360,000);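 active means inhibition above the mean inhibition across every tested compound plus 3 SD, cut at about 22% in these data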;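 further: 0% = DMSO only wells and the 100% control is not disclosed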
Peg3 prom inh = reduces Peg3 promoter-driven luciferase expression in HeLa | HeLa PEG-Prom luciferase reporter, luminescence, overnight | inhibition, % at 20 µM | actives 1.7% (n = 360,000) | AID 588405;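 active means inhibition of at least 50% at 20 µM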
MITF TRPM1 inh = reduces MITF-dependent TRPM1 promoter luciferase signal; SK-MEL-5 TRPM1 promoter luciferase, 24 h; inhibition, % at 12.5 µM; actives 0.83% (n = 330,000);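 active means mean inhibition across replicates of 60% or more, whatever share of single replicates reaches that level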
HIF-2a block = inhibitors of HIF-2a; 786-0 RCC cells HIF-2a reporter, luciferase luminescence, overnight; inhibition, % at 18.8 µM; actives 0.72% (n = 360,000); AID 624352;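 active means inhibition of the luminescence signal of 40% or more relative to plate controls, in a single-dose primary screen at 18.75 µM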
ABHD5-PLIN5 conf = ABHD5-PLIN5 interaction inhibition, confirmed; shares compounds with ABHD5-PLIN5 inh; biochemical ABHD5-PLIN5 interaction, luminescence; inhibition, % at 4 µM; actives 67% (n = 2,200); AID 651612; in the data active means inhibition above about 23%;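 further: 0% = DMSO vehicle wells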
HNF4 counter = HNF4 split-luciferase signal hit, counter-screen. HNF4 dimerization, luminescence, biochemical. inhibition, % at 4 µM. actives 77% (n = 2,200). shares compounds with ABHD5-PLIN5 inh;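 active means mean inhibition across replicate wells exceeding the computed hit threshold, cut at about 13% in these data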;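 further: light from luciferase halves that rejoin when HNF4 fusion proteins dimerize; 0% = DMSO only wells and the 100% control is not given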
Target sequence (P41235 whole entry, looked up, the tested form may be a part): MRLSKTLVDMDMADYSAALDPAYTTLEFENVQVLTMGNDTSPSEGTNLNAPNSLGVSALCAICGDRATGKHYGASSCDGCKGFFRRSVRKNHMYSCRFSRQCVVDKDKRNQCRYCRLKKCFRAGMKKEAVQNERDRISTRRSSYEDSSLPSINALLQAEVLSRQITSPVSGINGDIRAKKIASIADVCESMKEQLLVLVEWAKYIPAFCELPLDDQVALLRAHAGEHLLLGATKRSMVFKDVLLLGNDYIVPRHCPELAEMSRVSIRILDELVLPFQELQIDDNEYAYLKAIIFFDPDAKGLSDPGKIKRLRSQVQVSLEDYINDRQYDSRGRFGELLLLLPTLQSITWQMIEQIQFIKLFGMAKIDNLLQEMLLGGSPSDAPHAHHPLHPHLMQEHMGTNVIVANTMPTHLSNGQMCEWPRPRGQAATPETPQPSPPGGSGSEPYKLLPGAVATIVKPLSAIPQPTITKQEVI
Numbers without * were called inactive; . = no result shown; ! = a repeat was not active. Only some compounds are listed: those with a hit (about 3% of all), similar ones and a draw of the others.

SMILES	KKLEB cytotox	CF NFkB block	ABHD5-PLIN5 inh	Peg3 prom inh	MITF TRPM1 inh	HIF-2a block	ABHD5-PLIN5 conf	HNF4 counter
CC(C)C(NC(=O)OCc1ccccc1)C(=O)NC(Cc1c[nH]c2ccccc12)C(=O)O (stereo not given)	-27.9	8.1	-12.2	-7.8	.	17.1	.	.
CCCCCNC(=O)C(c1ccc(OC)cc1)n1c(=O)c(-c2ccco2)nc2ccccc21 (stereo not given)	.	.	70.9*	.	.	-0.2	96.2*	62.1*
CCCc1cc(=O)n2[nH]c(C)c(-c3ccc(OC)cc3)c2n1	-6.8	6.3	-1.8	18.9	1.5	21.3	.	.
C/C=C/c1cccc(-c2nc(C(=O)NC3CCCC3)cc3c2[C@@H](CCO)N(S(=O)C(C)(C)C)C3)c1 (stereo not given in full)	-14.0	-9.3	-10.2	-20.4	.	-0.4	.	.
Cc1cccc(OCCC(=O)OCC(=O)Nc2c(C)nn(-c3ccccc3)c2C)c1	-4.8	12.5	4.8	-1.2	5.9	-0.5	.	.
O=C(O)c1ccc(/C=C2\COc3ccccc3C2=O)cc1	0.9	30.8	32.1*	26.1	13.5	6.8	84.0*	78.3*
Cc1cc(NS(=O)(=O)c2ccc(NC(=O)COc3ccc(C#N)cc3)cc2)nc(C)n1	11.7	-17.6	0.6	-3.3	-0.5	-1.6	.	.
Cc1cccc(N=C2NC(=O)/C(=C/C=C/c3ccco3)S2)c1	-5.7	8.7	24.5*	-69.0	-1.3	-135.3	47.9*	34.0*
CCCNC(=O)Cn1sc2nc(C)cc(C)c2c1=O	0.8	-18.6	44.7*	12.2	7.4	20.0	29.9*	106.6*
Cc1ccc(NC(=O)CC2S/C(=N/N=C/c3c[nH]c4ccccc34)NC2=O)cc1 (stereo not given)	-0.9	-6.1	25.8*	-2.9	-0.3	-9.9	16.4	14.0*
COc1ccccc1C1CCN(Cc2ccc(Cl)c(Cl)c2)CC1	-7.5	-6.1	-4.6	5.0	22.1	20.3	.	.
CCSc1nnc(-c2c[nH]c3ccccc23)o1	3.8	-18.5	98.4*	-300.6	-30.8	-207.5	5.4	3.8
COc1cc2nc(N(CCCN(C)C)C(=O)c3ccc(S(=O)(=O)N4CCc5ccccc5C4)cc3)sc2cc1OC	-1.7	-3.1	10.3	36.3	11.8	-3.7	.	.
Cc1cc(NC(=O)Nc2ccc(F)cc2F)n(C)n1	-3.0	12.8	43.5*	5.3	-5.1	8.6	-3.6	4.0
CCOc1ccc(NC(=O)CN(C)C(=O)C2CC(=O)N(Cc3ccco3)C2)cc1OCC (stereo not given)	3.8	16.0	23.3*	16.0	.	-0.2	28.6*	23.7*
COc1ccc(-n2sc3ccccc3c2=O)cc1	-11.1	63.4*	76.4*	-137.5	.	-64.6	81.4*	120.2*
CC1(C(=O)Nc2ccc(S(=O)(=O)Nc3ncccn3)cc2)CCCC1	-7.3	23.0	3.4	8.1	5.6	9.6	.	.
O=C(NNC(=O)c1ccccc1Br)c1cnccn1	3.0	8.9	-1.8	-14.1	-4.1	-15.8	.	.
Cc1c(C(=O)NC2CC(=O)N(c3ccc4c(c3)OCCO4)C2)cccc1[N+](=O)[O-] (stereo not given)	5.2	14.1	-10.3	-8.2	-6.6	14.8	.	.
CN(Cc1ccccc1)C(=O)c1ccc(NC(=O)c2ccccc2)cc1	-20.1	3.5	-2.4	4.1	10.5	-7.9	.	.
Cc1ccccc1-n1c(=O)cc(N2CCN(C(=O)c3ccco3)CC2)[nH]c1=O	2.2	6.5	24.9*	6.3	.	6.4	3.7	7.3
C=CC[C@@H](CC(=O)N(CCO)Cc1ccccc1)C(=O)N[C@@H](COC(=O)[C@@H](CC=C)Cc1ccc(F)cc1)Cc1c[nH]c2ccccc12	-5.6	29.7	-7.1	43.3	7.1	14.9	.	.
Cc1c(C(=O)NCC2COc3ccccc3O2)oc2ccc(S(=O)(=O)N3CC(C)CC(C)C3)cc12 (stereo not given)	6.8	4.8	1.4	32.1	21.5	16.8	.	.
CCCn1c(=O)c(C(=O)NCc2ccco2)c(O)c2ccccc21	2.1	-12.3	0.9	-8.8	13.3	-12.6	.	.
C=CCn1c(SCC(C)=O)nc2scc(-c3ccco3)c2c1=O	-7.4	5.6	33.6*	10.7	-7.2	7.7	53.7*	85.3*
SMILES	KKLEB cytotox	CF NFkB block	ABHD5-PLIN5 inh	Peg3 prom inh	MITF TRPM1 inh	HIF-2a block	ABHD5-PLIN5 conf	HNF4 counter
O=[N+]([O-])/C=C/c1cc2ccccc2[nH]1	-9.3	-13.5	40.9*	16.4	32.8	28.9	71.4*	58.1*
NC(=O)c1cc2cc(Br)ccc2oc1=NCc1ccccc1	-17.1	21.1	61.7*	-23.8	-44.4	-46.0	5.6	29.2*
CCCCn1c(=O)cc(N2CCOCC2)[nH]c1=O	4.6	-1.6	25.3*	-0.3	10.0	1.5	2.5	1.9
O=C(O)c1cc([N+](=O)[O-])c(Sc2nc3ccccc3[nH]2)c([N+](=O)[O-])c1	8.4	-0.9	34.9*	1.8	8.4	7.5	52.8*	54.2*
CCOc1cc(/C=N/NC(=O)c2nnn(-c3nonc3N)c2C)ccc1OCc1ccc(C)cc1	-18.9	34.7	3.1	4.0	.	12.7	.	.
N#C/C(=C\c1ccccc1)C(=O)N1CCN(c2ccccc2F)CC1	-2.3	8.4	37.9*	7.2	-0.5	5.3	51.9*	38.5*
C[C@H]1CN([C@@H](C)CO)C(=O)CCCn2cc(nn2)CO[C@@H]1CN(C)C(=O)Cc1ccccc1	15.1	-36.9	7.0	-3.5	.	-6.2	.	.
COc1ccc(C(=O)CC(SCC(NC(C)=O)C(=O)O)c2ccc(Cl)cc2)cc1OC (stereo not given)	-22.1	21.7	38.1*	3.9	-8.6	-22.6	23.5*	19.5*
COc1ccc(/C=C2\C(=O)NC(=O)c3ccccc32)cc1OC	1.7	-10.7	-17.5	-6.0	16.9	16.3	.	.
Cc1ccc(S(=O)(=O)NC(=NCC(=O)O)c2ccc(F)cc2)cc1	-7.4	14.2	-3.1	1.3	1.1	8.5	.	.
CCCCOc1[nH]c2nc(-c3ccco3)n(Cc3ccco3)c(=N)c2c1C#N	0.6	2.1	48.0*	-13.9	-0.7	-24.0	25.2*	47.5*
CC(=O)N1c2ccc(S(=O)(=O)N3CCC(C(=O)Nc4ccc(F)cc4)CC3)cc2CC1C (stereo not given)	-24.0	-3.2	-3.3	15.1	16.5	14.0	.	.
O=C1ON=C(c2ccccc2)/C1=C/c1ccc(-c2ccccc2[N+](=O)[O-])o1	-17.5	40.2	34.9*	102.7*	67.1*	97.7*	102.3*	106.7*
CCc1nc2ccc(C(=O)N3CCN(c4ccccc4)CC3)cn2c1N(C)CCC(C)C	-0.9	-0.7	7.8	25.6	.	5.8	.	.
Cc1ccc(NCC(=O)N/N=C\c2ccc[nH]2)cc1	6.4	-7.8	-3.1	9.2	.	11.7	.	.
COc1ccc(NC(=O)N(C)C[C@H]2Oc3ccc(NC(=O)C4CC4)cc3CC(=O)N([C@@H](C)CO)C[C@@H]2C)cc1	-0.3	-2.8	14.7	-5.6	4.8	4.2	.	.
Cc1cccc(C)c1NC(=O)C1(C)CN(S(C)(=O)=O)CC(=O)N1Cc1cccs1 (stereo not given)	.	.	-12.5	.	.	-5.5	.	.
O=C(NC1CCCCC1)C(c1ccnc2ccccc12)n1c(=O)c(-c2ccco2)nc2ccccc21 (stereo not given)	.	.	55.5*	.	.	5.9	50.2*	8.1
